PubChem BioAssay AID1850 (Southern Research Specialized Biocontainment Screening …, 2009)
The whole screen tested about 310,000 compounds, of which about 1,000 (0.32%) were called active. Only a sample is shown. Potency and affinity values are given separately. Unmarked numbers belong to inactive results. How the calls were made is not given here.

Experiment: PhoP regulon inhibitors, Salmonella typhi PhoP promoter GFP reporter, confirmatory (AID 1850);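 further: 0% = induced wells with vehicle and 100% = uninduced wells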
Conditions: fluorescence, 4 h, at 50 µM, stronger effect = higher value

Row | Structure (SMILES) | inhibition [%]
1 | O=C(Nc1ccc(C2=NCCN2)cc1)c1ccc(Cl)c(C(=O)Nc2ccc(C3=NCCN3)cc2)c1 | 1.21
2 | Cc1cccc(NC(=O)Nc2ccncc2)c1 | 16.9
3 | C/C(CC(=O)Nc1cc(C)ccn1)=N\NC(=O)c1ccncc1 | 3.7
4 | CCOC(=O)Cn1c(=N)n(CCOc2ccc(OC)cc2)c2ccccc21 | 10.3
5 | CCOC(=O)Cn1c(=N)n(CCOc2cccc(C)c2)c2ccccc21 | -0.323
6 | O=C(NCc1ccccn1)C1CN(S(=O)(=O)c2ccccc2)CCN1S(=O)(=O)c1ccccc1 (centres undefined) | 1.61
7 | Cc1sc2ncnc(SCC(=O)N3CCCC(C(F)(F)F)C3)c2c1C (centres undefined) | 8.83
8 | Cc1cc(OCC(=O)N2CCC[C@@H]2C(=O)O)c2c(C)c(C)c(=O)oc2c1 | 5.08
9 | O=C1CCCN1c1ncc(S(=O)(=O)c2ccc([N+](=O)[O-])cc2)s1 | 0.41
10 | O=C(Nc1ncc([N+](=O)[O-])s1)C1CC(=O)N(c2ccc(F)cc2)C1 (centres undefined) | 13
11 | O=C(CCc1nnc2ccc(N3CCCCC3)nn12)NCc1ccco1 | -3.14
12 | Cc1cc(C)c2nc(N(CCCN(C)C)C(=O)c3ccc(S(=O)(=O)N4CC(C)OC(C)C4)cc3)sc2c1 (centres undefined) | 7.15
13 | O=C1CC(c2ccco2)Sc2ccccc2N1 (centres undefined) | -2.22
14 | O=C1NC(c2ccco2)Nc2ccccc21 (centres undefined) | -3.49
15 | O=C1CC(c2ccccc2)CC(=O)C1=CN1CCCC1 (centres undefined) | -0.41
16 | COCCCNC(=S)NNC(=O)c1cccnc1 | 1.9
17 | Cc1ccc(C(=O)NC(=S)NNC(=O)c2ccccc2)cc1 | 19.1
18 | CC(=O)NNC(=S)NC(=O)c1ccc(C)cc1 | 9.68
19 | CC(=O)NC(=S)NNC(=O)CCc1ccccc1 | -2.11
20 | CC(=O)NNC(=S)NC(=O)c1cccc([N+](=O)[O-])c1 | 5.04
21 | Cc1ccc(C(=O)NNC(=S)NC(=O)c2ccc(Cl)cc2)cc1 | 6.07
22 | COCCCNC(=S)NNC(=O)c1csc(C)n1 | 3.64
23 | O=C(CCc1ccccc1)NNC(=S)NC(=O)c1ccc(Cl)cc1 | 10.2
24 | CC(C)CN(Cc1cc(=O)oc2cc3c(cc12)CCCC3)CC(C)C | 3.63
25 | CCOc1ncccc1C(=O)OCCN1C(=O)c2ccccc2C1=O | 7.33
26 | O=C(NNS(=O)(=O)c1ccccc1)c1cccc([N+](=O)[O-])c1 | -3.37

Row | Structure (SMILES) | inhibition [%]
27 | Cc1ccc(S(=O)(=O)NCc2cccnc2)c(C)c1 | 0.7
28 | COc1ccc(-c2nc3n(c(=O)c2C#N)CCS3)cc1 | 2
29 | CCCNS(=O)(=O)c1cc2c3c(c1)C(C)C(=O)N3CCC2 (centres undefined) | 8.86
30 | CC(=O)c1ccc(NC(=S)N2CCN(CCO)CC2)cc1 | 5.45
31 | Cc1cc(C)c(C(N)=O)c(NCCc2ccccc2)n1 | -2.71
32 | c1ccc(-c2nnc(CSc3nc4ccccc4[nH]3)o2)cc1 | -20.5
33 | CC1CCCCN1C(=O)c1ccc(NC(=O)c2ccccc2Cl)cc1 (centres undefined) | 3.28
34 | O=C(NNC(=S)Nc1ccccc1)c1ccc(O)cc1 | 9.42
35 | O=C(CCc1ccccc1)NNC(=O)CCc1ccccc1 | -2.48
36 | O=C(CCc1ccccc1)NNC(=O)c1ccccc1Cl | 3.05
37 | O=C(NC(=S)NNC(=O)c1ccccc1O)c1ccccc1 | 4.34
38 | c1ccc(C[C@H]2CNCCN2CC2(c3ccccc3)CC2)cc1 | -6.5
39 | Cc1cc2oc(C(=O)NCc3ccccc3)cc(=O)c2cc1C | -12.8
40 | CC1=NNC(=O)/C1=C\c1cn(-c2ccccc2)nc1-c1ccccc1 | 10.4
41 | CC1=C(C(=O)Nc2ccc(C)cc2C)C(c2cccs2)NC(=S)N1 (centres undefined) | 2.73
42 | O=C(Nc1ccccc1)N1CCCN(Cc2ccccc2F)C1 | 14
43 | O=C(Nc1ccc(Cl)cc1)N1CCCN(Cc2ccc(F)cc2)C1 | 0.26
44 | CC1CN(c2oc(-c3ccco3)nc2C#N)CC(C)O1 (centres undefined) | 6.8
45 | C/C(=N\N=C(N)N)c1cccc(Cl)c1 | 9.67
46 | C/C(=N\N=C(N)N)c1ccc(Cl)cc1 | -0.0633
47 | O=C(CNS(=O)(=O)c1ccccc1)N1CCc2ccccc2C1 | -1
48 | Cn1c(=O)c2c(nc(NCC3CCCO3)n2Cc2cccc(Br)c2)n(C)c1=O (centres undefined) | 2.34
49 | CN(C)S(=O)(=O)N1CCN(c2ccc([N+](=O)[O-])c(NC3CC3)c2)CC1 | -5.83
50 | CCCCCCCCCC[n+]1cccc(C(=O)N(CC)CC)c1 | 8.08
51 | CCCCCCCC[n+]1cccc(C(=O)N(CC)CC)c1 | -7.45
52 | CN(C)C(=O)C[n+]1ccc(/C=N/O)cc1 | -5.57

Row | Structure (SMILES) | inhibition [%]
53 | CC(C)(C)C(=O)C[n+]1ccc(C(N)=O)cc1 | -7.77
54 | CCN(CC)C(=O)C[n+]1ccc(C(N)=O)cc1 | -3.67
55 | NC(=O)C[n+]1ccc(/C=N/O)cc1 | -7.01
56 | O=C(c1ccc(F)cc1)N1CCN(C2CC3CCC2C3)CC1 (centres undefined) | -3.63
57 | O=C(Nc1ccc2ccccc2n1)c1ccccc1Br | -4.26
58 | CCC(C)NC(=O)CCC(=O)NNc1nc2ccccc2c2nc(C)nn12 (centres undefined) | 10.9
59 | CCn1cc(NC(=O)CCl)c(C)n1 | -1.91
60 | CC(C)(C)OC(=O)N1CCC(c2c(C(=O)NCC3CCN(C4CCCC4)C3)cnn2-c2ccccc2)CC1 (centres undefined) | 4.93
61 | Oc1ccccc1/C=N/Nc1nccnc1Cl | -1.82
62 | Oc1ccc(/C=N/Nc2nccnc2Cl)cc1 | -3.22
63 | O=C(COc1ccc(Br)cc1)N(Cc1ccccc1)c1ccccn1 | 12.3
64 | COc1ccc(NC(=O)CSCC(=O)N(C)CC(=O)Nc2ccc(Cl)c(C(F)(F)F)c2)cc1 | 5.95
65 | O=C(CCN1C(=O)c2ccccc2S1(=O)=O)N1CCN(c2cccc(Cl)c2)CC1 | 0.17
66 | O=C(N/N=C/c1ccc(O)c([N+](=O)[O-])c1)C(O)(c1ccccc1)c1ccccc1 | 4.8
67 | O=C(N/N=C/c1cccc([N+](=O)[O-])c1O)C(O)(c1ccccc1)c1ccccc1 | 2.48
68 | COc1cc([N+](=O)[O-])cc(/C=N/NC(=O)c2ccc(C)nc2)c1O | 18.7
69 | COc1cc([N+](=O)[O-])cc(/C=N/NC(=O)c2cc(C)nc3ccccc23)c1O | 21.1
70 | COc1cc(/C=N/NC(=O)c2ccc(C)nc2)cc([N+](=O)[O-])c1O | 2.56
71 | O=C(N/N=C/c1cc([N+](=O)[O-])ccc1O)Nc1ccccc1 | 17.7
72 | COc1cc([N+](=O)[O-])cc(/C=N/NC(=O)c2cncc(Br)c2)c1O | 12.7
73 | COc1cc(/C=N/NC(=O)c2cccnc2)ccc1OC(=O)c1ccc([N+](=O)[O-])cc1 | 5.86
74 | CCc1ccc(NC(=S)N(CCCN2CCN(C)CC2)Cc2cccs2)cc1 | 0.49
75 | Cc1nnc(SCC(=O)c2c(N)n(Cc3ccccc3)c(=O)n(C)c2=O)n1C | -13.4
76 | CC(=O)N(c1ccccc1C)S(=O)(=O)c1ccc(Cl)cc1 | -12.6
77 | O=C(Nc1ccccc1)c1ccc(=O)n(Cc2ccc(F)c(F)c2)c1 | -6.26
78 | CCOC(=O)N1CCc2c(sc3c2c(=O)n(Cc2ccccc2)c(=O)n3Cc2ccc(C)cc2)C1 | -2.36

Row | Structure (SMILES) | inhibition [%]
79 | CSc1ccccc1C(=O)C1CCCN(C(=O)c2csnn2)C1 (centres undefined) | -11.4
80 | COc1ccc(C(=O)NC2CC2)cc1OC1CCN(Cc2ccc(F)cc2Cl)CC1 | -3.14
81 | CC(O)(C#CCN1CCCC1)c1ccccc1 (centres undefined) | -6.56
82 | CCOC(=O)Cc1csc(NC(=O)c2sc3nc4ccc(C)cc4cc3c2N)n1 | -5.8
83 | Cc1ccc(CNc2ncc(-c3ccc4c(c3)OCO4)n2C)cc1 | -2.15
84 | Cn1c(-c2ccc3c(c2)OCO3)cnc1NCc1cccc(Cl)c1 | 2.65
85 | Cc1ccccc1Nc1nnc(SCC(=O)N(C)C2CCS(=O)(=O)C2)s1 (centres undefined) | -26.7
86 | Cc1cccc(NC(=O)C2CCCN(S(=O)(=O)c3cccc4nsnc34)C2)c1 (centres undefined) | 11
87 | COc1ccc(NC(=O)C2CCCN(C(=O)Nc3ccc(OC)cc3)C2)cc1 (centres undefined) | 13.2
88 | O=C(NNc1ccccn1)C(=O)NNS(=O)(=O)c1ccc(F)cc1 | -7.54
89 | Cc1ccc(S(=O)(=O)NNC(=O)C(=O)NNc2ccccn2)cc1 | 1.07
90 | CCOc1ccc2c(c1)OC(c1ccc(C)cc1)(C(F)(F)F)NC2=O (centres undefined) | 2.02
91 | COC(=O)c1c(NC(=O)CSc2nnc(Cn3nnc4ccccc43)n2C)sc(C)c1C | 8.24
92 | Cc1sc2nc(CSc3nc4ccccc4s3)[nH]c(=O)c2c1C | -8.83
93 | COc1ccc(NS(=O)(=O)c2cc(OC)ccc2OC)cc1 | -1.85
94 | Fc1ccccc1C1CC(c2ccco2)=Nc2ccccc2S1 (centres undefined) | 9.62
95 | CC(=O)NC1Sc2ccccc2N=C1c1ccccc1 (centres undefined) | -15.8
96 | Cc1ccc(Cl)cc1N(CC(=O)N1CCCCCC1)S(C)(=O)=O | -3.02
97 | Oc1ccc(CN2CCCCC2)c2cccnc12 | -7.91
98 | O=[N+]([O-])c1cc(CN2CCN(c3ccccc3)CC2)c(O)c2ncccc12 | 4.63
99 | Oc1ccc2ccccc2c1CN1CCN(c2ccccc2)CC1 | 2.7
100 | CC(C)COCc1ccc(O)c2ncccc12 | 1.72
101 | CCOc1cccc(CN2CCN(c3cccc(C(F)(F)F)c3)CC2)c1O | -5.55
102 | O=S(=O)(c1ccc(Cl)cc1)N1CCN(Cc2ccc(O)c3ncccc23)CC1 | -17.9
103 | CCCOCc1ccc(O)c2ncccc12 | 16.8
104 | c1ccc(N2CCN(Cc3ccnc4ccccc34)CC2)cc1 | -4.89
